Results reported in the supplement of paper PMC11417369.
± gives the standard deviation of the averaged measurements. Over roughly 25,000 sequences, “ln(normalized median fluorescence intensity)” has its median near 8.6; the highest 2% begin near 10. The sample holds the highest values, similar sequences and a random draw of the others, so the mix is not that of the screen.

test system: PfAP2-EXP AP2 domain (GST-tagged); test: gcPBM binding intensity (ln(normalized median fluorescence intensity)); higher = stronger DNA binding
Procedure, shortened: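 For binding intensity, the highest Masliner-normalised natural-log median intensity across replicate spots of either probe orientation was taken. Protein bound to the array was stained with Alexa488 anti-GST antibody and scanned at 488 nm. The protein, GST-tagged P. falciparum DNA-binding domains from E. coli at about 25 μg on average, had been applied for 1 h to an Agilent 4 × 180k array of primer-extended double-stranded 36-bp intergenic genomic probes and negative controls.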

| Sequence | gcPBM binding intensity (ln) |
| --- | --- |
| TATATATATATATATTGTACTTATGTTTATATTCAT [XGTACX_site6258] | 10.1 ± 0.2 |
| AAAAATTATGGACACACACACATATATATATATATT [CACACA_site4717] | 8.53 ± 0.31 |
| TAAAAATATAGGTATACACACATATAAATATAAATA [CACACA_site7785] | 8.54 ± 0.4 |
| ATATATATATATATATGTACATACTATACAATAATT [XGTACX_site3546] | 10.4 ± 0.29 |
| AAAAAAAAAAAAAAAGTGCATATATAAATATTGTAT [GTGCAC_site9459] | 8.62 ± 0.3 |
| CAAAGTATTATGATTACACACATGTGCTTTTTTCTT [CACACA_site163] | 8.57 ± 0.42 |
| GAAAGAATAAAATAAACATGCAAATAAAACATAAAA [TGCATGCA_site471] | 9.27 ± 0.25 |
| AAAAATATTATAAGCACACATATATATATATATATA [CACACA_site2458] | 10.3 ± 0.28 |
| CAACACTTAGATTTTAAGTTCACTGGTTAATATATA [CACACA_negctrl_site707] | 8.12 ± 0.4 |
| TAAAAAAAAACATATACACACAAAAACGTACACATA [CACACA_site1354] | 8.86 ± 0.36 |
| TAATGAAATATACAGAGTACATTCTGTATATAGGAT [XGTACX_site7691] | 8.46 ± 0.3 |
| ATGCTCAGGAAAACATGTACAAAATTATTTGTTATA [XGTACX_site4306] | 8.31 ± 0.34 |
| AATCTTAAAAATATATGTACTAAAAAAAAAAAAAAT [XGTACX_site6195] | 8.37 ± 0.47 |
| GTGAAATTATATTTTTGTACATATATTATATATTAT [XGTACX_site3387] | 8.52 ± 0.32 |
| AAATTAATAAGTCACACACACATATATAATATATAT [CACACA_site799] | 8.54 ± 0.36 |
| TATATAAAAATCAATTGTACTTTTTTTTTTTTTTTT [XGTACX_site7327] | 8.52 ± 0.16 |
| TTTAAAAAGTTATGAAGTACATATATATATATATAT [XGTACX_site2188] | 10.2 ± 0.29 |
| TTTCTTCATTTTTTCACACATAAGAAAATATAATCA [CACACA_site4275] | 8.46 ± 0.46 |
| CACACCCACCAACACACACACACACCCACCCATATA [CACACA_site366] | 8.61 ± 0.57 |
| TTATATACATAAAAATGTACTTTTTATAAAATATAT [XGTACX_site8281] | 8.21 ± 0.18 |
| AATATATACATATATTGTACATATAGTTTCTTGCAT [XGTACX_site7871] | 8.61 ± 0.33 |
| ATTTAAAACAAAAGTAGTACGTCTAATAAATTCAAC [XGTACX_site4344] | 8.45 ± 0.34 |
| CTCAACATATACGTAACACACATATATATATATATA [CACACA_site3838] | 10.2 ± 0.41 |
| TATATTTCAGGGGGGAGTACAAATTTTTTTATATAA [XGTACX_site1600] | 10.9 ± 0.38 |
